Measured values published in PubChem BioAssay.
The source made the active and inactive calls.

Assays:
[1] = E. coli DRC41 culture turbidity changes, primary screen, E. coli filamentation inducer project, strain DRC41, OD650, 48 h (AID 1152);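 further: E. coli MC1000 strain DRC41 lacking acrAB efflux pump and sulA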; details: E. coli DRC41 (acrAB sulA), higher = more signal, called active from +8 up or from −8 down
[2] = small-molecule binders of probe aLefty1, primary screen, biochemical, small-molecule microarray, 635/667 nm fluorescence (AID 1153); details: higher = more signal;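 further: score merges spot fluorescence with signal-to-noise ratio from the scanned slide images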
[3] = PSAC antagonists in infected red cells, primary screen, cell-based, P. falciparum Indochina, OD700, 1 h (AID 1154); details: P. falciparum Indochina infected RBC osmotic lysis, higher = more signal, called active from +8 up or from −8 down
[4] = PSAC antagonists in infected red cells, primary screen, cell-based, P. falciparum Indochina, OD700, 2 h (AID 1155);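 further: lysis reports solute entry through the parasite surface anion channel PSAC; channel blockers reduce lysis of infected cells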; details: P. falciparum Indochina infected erythrocytes, osmotic lysis OD700; higher = more signal, called active from +8 up or from −8 down
[5] = osmotic lysis modulators in infected erythrocytes, primary screen, PSAC antagonist project, cell-based, P. falciparum Indochina, OD700, 3 h (AID 1156); details: higher = more signal, called active from +8 up or from −8 down
[6] = PSAC antagonists in infected red cells, primary screen, cell-based, P. falciparum Indochina, OD700, 18 h (AID 1157); details: P. falciparum Indochina infected erythrocytes, osmotic lysis OD700, 18 h; higher = more signal, called active from +8 up or from −8 down
[7] = modulators of S6 phosphorylation in cells, primary screen, cell-based, A549, cytoblot, luminescence, serum-stimulated (AID 1158); details: A549 phospho-S6 cytoblot, 5 h, higher = more signal;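 further: serum-stimulated A549 lung adenocarcinoma cells; signal is phosphorylated S6 detected by cytoblot immunostaining with HRP secondary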
[8] = molecular target: NADPH oxidase 2 (Homo sapiens) (UniProt P04839); test: NOX2-dependent H2O2 signal modulators, primary screen, NOX inhibitor project, cell-based, HEK293-NOX2, PMA-stimulated, Amplex Red fluorescence (AID 1159); details: 45 min, higher = more signal, called active from +8 up or from −8 down; further: test concentration not given here
[9] = molecular target: NADPH oxidase 4 (Homo sapiens) (UniProt Q9NPH5); test: NOX4-dependent H2O2 signal modulators, primary screen, NOX inhibitor project, cell-based, HEK293-NOX4, tetracycline-induced, Amplex Red fluorescence (AID 1160); details: 45 min, higher = more signal, called active from +8 up or from −8 down
[10] = molecular target: NADPH oxidase 5 (Homo sapiens) (UniProt Q96PH1); test: NOX5-dependent H2O2 signal modulators, primary screen, NOX inhibitor project, cell-based, HEK293-NOX5, Amplex Red fluorescence (AID 1161); details: HEK293-NOX5, ionomycin, 45 min, higher = more signal
[11] = A549 cell viability effects, profiling panel, calcein-AM fluorescence, 48 h, basal (AID 1162); details: higher = more signal; further: test concentration not given here
[12] = adipocyte viability effects, profiling panel, cell-based, 3T3-L1 adipocytes, calcein-AM fluorescence, 48 h, basal (AID 1163); details: 3T3-L1 adipocytes viability, higher = more signal; further: test concentration not given here
[13] = HepG2 cell viability effects, profiling panel, calcein-AM fluorescence, 48 h, basal (AID 1164); details: higher = more signal; further: test concentration not given here
[14] = MM1S cell viability effects, profiling panel, calcein-AM fluorescence, 48 h, basal (AID 1165); details: higher = more signal;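 further: viability of MM1S multiple myeloma cells under basal unstimulated conditions; test concentration not given here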
[15] = basal RPMI8226 viability, no added stimulus, profiling panel, cell-based, calcein-AM fluorescence, 48 h, PK04 Diversity Set (AID 1166); details: RPMI8226 myeloma viability, higher = more signal;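 further: cells grown under basal conditions without added stimulus; test concentration not given here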
[16] = basal HepG2 mitochondrial membrane potential changes, profiling panel, cell-based, JC-1 fluorescence, 24 h, 100 nL compound (AID 1167); details: higher = more signal; further: test concentration not given here
[17] = basal 3T3-L1 adipocyte mitochondrial potential changes, profiling panel, cell-based, JC-1 fluorescence, 3T3-L1 adipocytes, 24 h, 100 nL compound (AID 1168); details: JC-1 mitochondrial fluorescence, higher = more signal, called active from +8 up or from −8 down; further: test concentration not given here
[18] = basal RPMI8226 mitochondrial membrane potential changes, profiling panel, cell-based, JC-1 fluorescence, 24 h, 100 nL compound (AID 1169); details: RPMI8226 myeloma, JC-1 mitochondrial potential fluorescence, higher = more signal; further: test concentration not given here
[19] = basal MM1S mitochondrial membrane potential changes, profiling panel, cell-based, JC-1 fluorescence, 24 h, 100 nL compound (AID 1170); details: higher = more signal; further: test concentration not given here
[20] = A549 lung cancer cell viability effects, profiling panel, resazurin fluorescence, 24 h, PK04 Diversity Set (AID 1171); details: higher = more signal, called active from +8 up or from −8 down; further: test concentration not given here

Sequence of NADPH oxidase 2 (Homo sapiens) (P04839 whole entry, looked up): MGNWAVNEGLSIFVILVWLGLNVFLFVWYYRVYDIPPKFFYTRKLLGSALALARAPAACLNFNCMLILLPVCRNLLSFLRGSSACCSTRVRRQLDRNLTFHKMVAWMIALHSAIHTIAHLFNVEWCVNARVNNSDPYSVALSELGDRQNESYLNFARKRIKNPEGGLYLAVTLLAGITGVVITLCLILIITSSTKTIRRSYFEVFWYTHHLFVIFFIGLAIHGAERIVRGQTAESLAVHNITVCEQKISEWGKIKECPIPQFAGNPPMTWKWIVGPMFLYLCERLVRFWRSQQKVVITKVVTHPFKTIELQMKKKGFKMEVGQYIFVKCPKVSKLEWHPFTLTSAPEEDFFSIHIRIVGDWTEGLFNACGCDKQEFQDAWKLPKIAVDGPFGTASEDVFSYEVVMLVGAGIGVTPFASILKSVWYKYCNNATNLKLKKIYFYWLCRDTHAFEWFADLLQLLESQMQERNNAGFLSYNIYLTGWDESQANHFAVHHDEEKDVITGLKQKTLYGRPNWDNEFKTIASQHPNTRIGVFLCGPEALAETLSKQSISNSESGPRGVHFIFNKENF
Sequence of NADPH oxidase 5 (Homo sapiens) (Q96PH1 whole entry, looked up): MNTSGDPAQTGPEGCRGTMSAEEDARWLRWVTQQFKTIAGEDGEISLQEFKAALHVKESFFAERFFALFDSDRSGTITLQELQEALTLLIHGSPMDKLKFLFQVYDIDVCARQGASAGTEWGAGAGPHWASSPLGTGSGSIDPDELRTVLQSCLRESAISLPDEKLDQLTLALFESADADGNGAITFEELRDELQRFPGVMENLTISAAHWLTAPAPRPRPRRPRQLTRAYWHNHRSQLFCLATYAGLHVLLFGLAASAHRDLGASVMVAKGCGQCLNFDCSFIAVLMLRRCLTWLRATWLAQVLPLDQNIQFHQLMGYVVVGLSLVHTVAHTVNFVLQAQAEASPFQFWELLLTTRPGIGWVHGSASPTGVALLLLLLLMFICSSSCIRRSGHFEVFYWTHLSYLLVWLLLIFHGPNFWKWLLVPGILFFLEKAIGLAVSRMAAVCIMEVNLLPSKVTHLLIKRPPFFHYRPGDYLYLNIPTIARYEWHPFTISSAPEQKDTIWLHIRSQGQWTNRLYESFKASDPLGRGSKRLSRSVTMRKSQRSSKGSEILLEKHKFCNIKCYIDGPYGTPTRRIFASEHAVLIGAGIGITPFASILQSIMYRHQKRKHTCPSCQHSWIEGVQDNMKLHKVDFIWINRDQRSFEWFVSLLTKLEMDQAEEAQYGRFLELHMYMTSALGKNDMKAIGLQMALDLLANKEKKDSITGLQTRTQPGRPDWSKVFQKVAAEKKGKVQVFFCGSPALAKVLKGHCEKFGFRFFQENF
Sequence of NADPH oxidase 4 (Homo sapiens) (Q9NPH5 whole entry, looked up): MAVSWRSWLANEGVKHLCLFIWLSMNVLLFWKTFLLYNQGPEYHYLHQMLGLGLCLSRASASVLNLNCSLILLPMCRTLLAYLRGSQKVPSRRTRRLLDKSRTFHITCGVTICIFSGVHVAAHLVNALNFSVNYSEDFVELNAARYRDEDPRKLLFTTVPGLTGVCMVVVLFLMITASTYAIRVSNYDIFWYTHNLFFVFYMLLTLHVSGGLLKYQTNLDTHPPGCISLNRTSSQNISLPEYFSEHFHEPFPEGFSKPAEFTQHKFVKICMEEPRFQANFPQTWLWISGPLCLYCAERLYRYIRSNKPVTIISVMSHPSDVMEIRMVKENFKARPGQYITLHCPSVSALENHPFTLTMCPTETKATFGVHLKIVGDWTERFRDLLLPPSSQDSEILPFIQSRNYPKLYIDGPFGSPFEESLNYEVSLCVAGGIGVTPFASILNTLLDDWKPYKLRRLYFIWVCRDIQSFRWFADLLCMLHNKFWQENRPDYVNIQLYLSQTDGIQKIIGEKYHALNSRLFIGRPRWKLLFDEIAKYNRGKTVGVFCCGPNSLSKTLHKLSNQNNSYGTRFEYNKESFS

Compound | z-score [1] | composite z-score [2] | z-score [3] | z-score [4] | z-score [5] | z-score [6] | z-score [7] | z-score [8] | z-score [9] | z-score [10] | z-score [11] | z-score [12] | z-score [13] | z-score [14] | z-score [15] | z-score [16] | z-score [17] | z-score [18] | z-score [19] | z-score [20]
CO[C@@H]1COC(=O)[C@H](COCc2ccccc2)NC(=O)CC=C[C@@H](C)[C@H](OC)COC(=O)[C@@H](C)NC(=O)CC=C[C@H]1C | 0.52 (inactive) | -0.193 | -0.302 (inactive) | -0.0696 (inactive) | 0.386 (inactive) | 0.131 (inactive) | 0.166 | -0.74 (inactive) | 0.773 (inactive) | 0.436 | 0.759 | 0.0006 | 0.56 | 0.208 | -1.54 | 0.648 | -0.828 (inactive) | 0.402 | -0.343 | 0.846 (inactive)
CCOC(=O)NN=C1C[C@@H](O)[C@@H](O)[C@@H]2[C@@H]3C(=O)N(c4ccc(F)cc4F)C(=O)[C@@H]3CC[C@H]12 | -0.57 (inactive) | -0.0106 | 1.03 (inactive) | -1.41 (inactive) | 0.465 (inactive) | -1.75 (inactive) | 0.245 | -4.88 (inactive) | -1.81 (inactive) | -0.472 | -0.999 | 1.01 | -0.925 | 0.593 | -0.895 | 1.11 | -0.734 (inactive) | 0.14 | -0.354 | 0.745 (inactive)
O=C1[C@H]2[C@H]3[C@H](O)[C@H](O)CC(=NOC[C@@H](O)COCc4ccco4)[C@@H]3CC[C@H]2C(=O)N1C1CCCCC1 | 0.38 (inactive) | 0.0616 | 7.07 (inactive) | 0.409 (inactive) | 0.347 (inactive) | 0.329 (inactive) | -0.9 | -0.0721 (inactive) | 0.721 (inactive) | 0.475 | 0.0095 | 0.272 | 0.444 | 0.0224 | -0.002 | -0.82 | -0.181 (inactive) | -0.422 | -0.891 | 0.014 (inactive)
CCOC(=O)[C@H](Cc1ccccc1)NC(=O)CCC1CC(OC(=O)NCc2cccc3ccccc23)CC2(CCCC(COC(=O)NCC3CCCCC3)O2)O1 (stereo not given in full) | 0.0278 (inactive) | -0.0662 | 1.78 (inactive) | -0.393 (inactive) | -1.94 (inactive) | -0.611 (inactive) | -0.154 | 0.746 (inactive) | 0.745 (inactive) | 0.517 | 0.391 | 0.146 | -0.574 | -0.0497 | -0.68 | -0.00703 | -0.00973 (inactive) | -0.198 | -0.296 | 0.684 (inactive)
CC(=O)OC[C@H]1O[C@H](C#CCC2CCCCC2)C=C[C@@H]1OC(C)=O | 0.457 (inactive) | -0.19 | 2.09 (inactive) | 0.138 (inactive) | 0.0473 (inactive) | 0.125 (inactive) | -0.274 | 0.217 (inactive) | 0.556 (inactive) | 1.74 | 0.422 | -0.654 | 0.503 | -3.48 | -3.35 | -1.1 | -0.185 (inactive) | -0.605 | -1.99 | -0.389 (inactive)
